In PubChem BioAssay (EPA / NIEHS) one finds outcome and AC50 data, which are given here for seven molecules.

Values joined by “and” are separate entries in the source; they are usually repeats but may differ in a detail not shown here. Equal values may be shown once. Some compounds were tested as several samples or in several runs, with calls that do not always agree. Active and inactive are the calls of the source. Rule for the calls: active = hit-call score of the fitted dose curve at least 0.9, where 1 is the maximum; inactive = score below 0.9.

Read-out in one experiment: Epidermal growth factor receptor (EGFR), EGFR (gene 1956)
The experiment in a line: BSK_BE3C_EGFR: BioMAP Diversity Plus: BE3C Assay for Epidermal growth factor receptor (EGFR) Biomarker Activity (AID 2284281). To be noted: primary human bronchial epithelial cells. A digest of the protocol: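 Primary human lung bronchial epithelial cells; compound, 24 h; EGFR measured by ELISA; positive-direction fit vs DMSO baseline.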
`O=C(Nc1ccc2c(O)c(N=Nc3ccc(N=Nc4ccc(S(=O)(=O)O)cc4)cc3)c(S(=O)(=O)O)cc2c1)c1ccccc1`: the result was inactive.
In the case of `CC(CN=Cc1ccccc1O)N=Cc1ccccc1O` (stereo not given), the result was inactive.
On the same count and under the same terms, the value for `O=CN1CCOCC1` was “inactive”.
The term AC50 denotes the concentration giving half of the maximal activity seen. Turning to `CC1(C)CCC[C@]2(C)[C@H]3CCO[C@]3(C)CC[C@@H]12`, the half-maximal activity concentration (AC50) was 33.1 µM (active) and the outcome was inactive.
Consider `C=CC(C)(O)CCC=C(C)C` (stereo not given), for which the result was inactive.
Still for that read-out and setting: the value for `CCCCCCC(CO)CCCC` (stereo not given) was “inactive”; that for `CCOC(=O)C(C#N)=C(c1ccccc1)c1ccccc1` was “inactive”.

Read-out in the next experiment: KRT18 (gene 3875)
The experiment in a line: BSK_BE3C_Keratin818: BioMAP Diversity Plus: BE3C Assay for Keratin 818 Biomarker Activity (AID 2284282). Conditions: primary human bronchial epithelial cells. A digest of the protocol: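 Primary human bronchial epithelial cells treated 24 h; Keratin 8/18 quantified by ELISA, fit relative to DMSO. Cytotoxicity tracked in parallel cultures by sulforhodamine B total-protein staining.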
As for `O=C(Nc1ccc2c(O)c(N=Nc3ccc(N=Nc4ccc(S(=O)(=O)O)cc4)cc3)c(S(=O)(=O)O)cc2c1)c1ccccc1`, the outcome was inactive.
`CC(CN=Cc1ccccc1O)N=Cc1ccccc1O` (stereo not given): the result was inactive.
On the same count and under the same terms, as for `O=CN1CCOCC1`, the entry is “inactive”.
For the molecule `CC1(C)CCC[C@]2(C)[C@H]3CCO[C@]3(C)CC[C@@H]12`, the AC50 was 30.8 µM (active) and the outcome was inactive.
For the molecule `C=CC(C)(O)CCC=C(C)C` (stereo not given), the outcome was inactive.
On the same count and under the same terms, as for `CCCCCCC(CO)CCCC` (stereo not given), the entry is “inactive”; as for `CCOC(=O)C(C#N)=C(c1ccccc1)c1ccccc1`, “inactive”.

Read-out in the next experiment: Matrix Metallopeptidase 9 (MMP9), MMP9 (gene 4318)
Briefly: BSK_BE3C_MMP9: BioMAP Diversity Plus: BE3C Assay for Matrix Metallopeptidase 9 (MMP9) Biomarker Activity (AID 2284283). Conditions: primary human bronchial epithelial cells. A digest of the protocol:
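Human primary bronchial epithelial cells in the BE3C system were dosed with compound for 24 h. MMP-9 was measured by ELISA, and the positive-direction response was fitted relative to DMSO as baseline. Parallel SRB staining gauged cytotoxicity.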
On to `O=C(Nc1ccc2c(O)c(N=Nc3ccc(N=Nc4ccc(S(=O)(=O)O)cc4)cc3)c(S(=O)(=O)O)cc2c1)c1ccccc1`, for which the result was inactive.
With `CC(CN=Cc1ccccc1O)N=Cc1ccccc1O` (stereo not given), the outcome was inactive.
For the molecule `O=CN1CCOCC1`, the outcome was inactive.
On to `CC1(C)CCC[C@]2(C)[C@H]3CCO[C@]3(C)CC[C@@H]12`, for which the half-maximal activity concentration (AC50) is 31.6 µM (active) and the outcome was inactive.
As to `C=CC(C)(O)CCC=C(C)C` (stereo not given), the outcome was inactive.
On the same count and under the same terms, the value for `CCCCCCC(CO)CCCC` (stereo not given) was “inactive”; that for `CCOC(=O)C(C#N)=C(c1ccccc1)c1ccccc1` was “inactive”.

Read-out in a further experiment: Plasminogen activator inhibitor-1 (PAI1), SERPINE1 (gene 5054)
The experiment in a line: BSK_CASM3C_PAI1: BioMAP Diversity Plus: CASM3C Assay for Plasminogen activator inhibitor-1 (PAI1) Biomarker Activity (AID 2284284).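 Note: PAI-1 protein level measured by ELISA 24 h after dosing.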 To be noted: primary human coronary artery smooth muscle cells.
Consider `O=C(Nc1ccc2c(O)c(N=Nc3ccc(N=Nc4ccc(S(=O)(=O)O)cc4)cc3)c(S(=O)(=O)O)cc2c1)c1ccccc1`, for which the result was inactive.
The same measure, in the same setting: the value for `CC(CN=Cc1ccccc1O)N=Cc1ccccc1O` (stereo not given) was “inactive”; that for `O=CN1CCOCC1` was “inactive”.
The same measure, in the same setting: as for `CC1(C)CCC[C@]2(C)[C@H]3CCO[C@]3(C)CC[C@@H]12`, the entry is “inactive”; as for `C=CC(C)(O)CCC=C(C)C` (stereo not given), “inactive”.
Turning to `CCCCCCC(CO)CCCC` (stereo not given), the outcome was inactive.
As to `CCOC(=O)C(C#N)=C(c1ccccc1)c1ccccc1`, the result was inactive.

Read-out in a further experiment: Monocyte Chemoattractant Protein-1 (MCP1), CCL2 (gene 6347)
Briefly: BSK_hDFCGF_MCP1: BioMAP Diversity Plus: hDFCGF Assay for Monocyte Chemoattractant Protein-1 (MCP1) Biomarker Activity (AID 2284285). To be noted: primary human foreskin fibroblasts. Here is the method:
BSK_hDFCGF is a cell-based, multiplexed-readout assay that uses foreskin fibroblast, a human skin primary cell, with measurements taken at 24 hours after chemical dosing in a 96-well plate.BSK_hDFCGF_MCP1 is an assay component measured in the BSK_hDFCGF assay. It measures MCP-1 antibody related to regulation of gene expression using ELISA technology.Data from the assay component BSK_hDFCGF_MCP1 was analyzed at the endpoint, BSK_hDFCGF_MCP1, in the positive analysis fitting direction relative to DMSO as the negative control and baseline of activity. Using a type of binding reporter, gain or loss-of-signal activity can be used to understand protein changes. To generalize the intended target to other relatable targets, this assay endpoint is annotated to the 'cytokine' intended target family, where the subfamily is 'chemotactic factor'.
The levels of cell surface (or secreted, indicated by the prefix "s") biomarker endpoints were measured by ELISA. Overt cytotoxicity to cells in confluent adherent cultures (all systems other than the BT system) was assessed by measuring total protein levels using sulforhodamine B (SRB) staining in parallel cultures at the time of biomarker measurements, indicated as SRB endpoints. For proliferation assays for adherent cell types, individual cell types are cultured at sub-confluence and relative cell numbers quantified by SRB staining at time points optimized for each system (48 h: 3C and CASM3C systems; 72 h: BT and HDF3CGF systems; 96 h: SAg system). SRB was performed by staining cells with 0.1% SRB after fixation with 10% TCA and reading wells at 560 nm.Viability and proliferation of PBMC (T cells) was quantified by Alamar Blue reduction for the SAg and BT systems. For PBMC viability (referred to as PBMC Cytotoxicity within the assay endpoint names), cells were plated (75,000/well in a 96-well plate) and then chemical samples added for 1 h before addition of activators, SEB and TSST-1 (20 ng/mL final concentration each). Cells were incubated for 90 h. Then, Alamar Blue (20 uL/well) (Invitrogen, Cat DAL1100) was added for 6 h, and the plates were read with a fluorescence microplate reader at 546/580 nm (excitation/emission). For PBMC proliferation, cells were plated and activated as above but incubated for only 16 h prior to addition of Alamar Blue. Plates were read after 6 h.
On to `O=C(Nc1ccc2c(O)c(N=Nc3ccc(N=Nc4ccc(S(=O)(=O)O)cc4)cc3)c(S(=O)(=O)O)cc2c1)c1ccccc1`, for which the outcome was inactive.
The same measure, in the same setting: as for `CC(CN=Cc1ccccc1O)N=Cc1ccccc1O` (stereo not given), the entry is “inactive”.
The same measure, in the same setting: as for `O=CN1CCOCC1`, the entry is “inactive”.
On to `CC1(C)CCC[C@]2(C)[C@H]3CCO[C@]3(C)CC[C@@H]12`, for which the AC50 was 30.6 µM (active) and 30.5 µM (active).
`C=CC(C)(O)CCC=C(C)C` (stereo not given): the outcome was inactive.
As for `CCCCCCC(CO)CCCC` (stereo not given), the AC50 is 30.9 µM (active) and 35 µM (active).
With `CCOC(=O)C(C#N)=C(c1ccccc1)c1ccccc1`, the outcome was inactive.

Read-out in the next experiment: Intercellular Adhesion Molecule 1 (ICAM1), ICAM1 (gene 3383)
Briefly: BSK_hDFCGF_ICAM1: BioMAP Diversity Plus: hDFCGF Assay for Intercellular Adhesion Molecule 1 (ICAM1) Biomarker Activity (AID 2284287). To be noted: primary human foreskin fibroblasts. A digest of the protocol: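 Primary human foreskin fibroblasts (hDFCGF system) dosed with chemical; ICAM-1 quantified by ELISA at 24 h relative to DMSO. Parallel SRB total-protein staining to assess overt cytotoxicity.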
In the case of `O=C(Nc1ccc2c(O)c(N=Nc3ccc(N=Nc4ccc(S(=O)(=O)O)cc4)cc3)c(S(=O)(=O)O)cc2c1)c1ccccc1`, the outcome was inactive.
Take `CC(CN=Cc1ccccc1O)N=Cc1ccccc1O` (stereo not given): the result was inactive.
Still for that read-out and setting: as for `O=CN1CCOCC1`, the entry is “inactive”.
`CC1(C)CCC[C@]2(C)[C@H]3CCO[C@]3(C)CC[C@@H]12`: the AC50 is 37.5 µM (active) and 37.8 µM (active).
Turning to `C=CC(C)(O)CCC=C(C)C` (stereo not given), the result was inactive.
On to `CCCCCCC(CO)CCCC` (stereo not given), for which the AC50 is 35.6 µM (active) and 34.7 µM (active).
With `CCOC(=O)C(C#N)=C(c1ccccc1)c1ccccc1`, the result was inactive.
